Test results published in the supplement of paper PMC11732987, “Enantioselective OTUD7B fragment discovery through chemoproteomics screening and high-throughput optimisation” (Communications Chemistry, 2025).

Tests used:
Experiment in all cases: log2 ratio of Biotin-Ahx-Ub-VS probe labelling (fragment/DMSO); higher = less target engagement (more negative = stronger competition), active = hit call of the paper (q ≤ 0.05, log2 ratio ≤ -1)
Conditions in all cases: compound concentration: 200 uM; treatment time: 3 h
OTUD6B = target: T1, OTUD6B (UniProt Q8N6M0)
T1 sequence (whole entry): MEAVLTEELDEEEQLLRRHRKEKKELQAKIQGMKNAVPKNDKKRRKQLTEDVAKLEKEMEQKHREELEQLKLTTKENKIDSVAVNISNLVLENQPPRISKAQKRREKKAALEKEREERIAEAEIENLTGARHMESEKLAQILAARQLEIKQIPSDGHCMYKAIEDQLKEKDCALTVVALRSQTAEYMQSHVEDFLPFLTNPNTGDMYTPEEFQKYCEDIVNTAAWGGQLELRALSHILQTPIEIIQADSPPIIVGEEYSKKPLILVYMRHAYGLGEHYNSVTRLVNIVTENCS
Outline: (§1)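 Using Biotin-Ahx-Ub-VS at 0.5 µM final for 1 h, DUBs were labelled in HEK293T lysate (495 µg per sample) that had first been treated in triplicate with fragment at 200 µM or vehicle for 3 h. NeutrAvidin enrichment, LysC and trypsin digestion and diaPASEF LC-MS/MS followed. Spectronaut label-free quantities were global-median-normalised. Values are average log2 fragment/vehicle ratios by unpaired t-test, using proteins with ≥2 unique peptides.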

OTUD7B = target: T2, OTUD7B (UniProt Q6GQQ9)
T2 sequence (whole entry): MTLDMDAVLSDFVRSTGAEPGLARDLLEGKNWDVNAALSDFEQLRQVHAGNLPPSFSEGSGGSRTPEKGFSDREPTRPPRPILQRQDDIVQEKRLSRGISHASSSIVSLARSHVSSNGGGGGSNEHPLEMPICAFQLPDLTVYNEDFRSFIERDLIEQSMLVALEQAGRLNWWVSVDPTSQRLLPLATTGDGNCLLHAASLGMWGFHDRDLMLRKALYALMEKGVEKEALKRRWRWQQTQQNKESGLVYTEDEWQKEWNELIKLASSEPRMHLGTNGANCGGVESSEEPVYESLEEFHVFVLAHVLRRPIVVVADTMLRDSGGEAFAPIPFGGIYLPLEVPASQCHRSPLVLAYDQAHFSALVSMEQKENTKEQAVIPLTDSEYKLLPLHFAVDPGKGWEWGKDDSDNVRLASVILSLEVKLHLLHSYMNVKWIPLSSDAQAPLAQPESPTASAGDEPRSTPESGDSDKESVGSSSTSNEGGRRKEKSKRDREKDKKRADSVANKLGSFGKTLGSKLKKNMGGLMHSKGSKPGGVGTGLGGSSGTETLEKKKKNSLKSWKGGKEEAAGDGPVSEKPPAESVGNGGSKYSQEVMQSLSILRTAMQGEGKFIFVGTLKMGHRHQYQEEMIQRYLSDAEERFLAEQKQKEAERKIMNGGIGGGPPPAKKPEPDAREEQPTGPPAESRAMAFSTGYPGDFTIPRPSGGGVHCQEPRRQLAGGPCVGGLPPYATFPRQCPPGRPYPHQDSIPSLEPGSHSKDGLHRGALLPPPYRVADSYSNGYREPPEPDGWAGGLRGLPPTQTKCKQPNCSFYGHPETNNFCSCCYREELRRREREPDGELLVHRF
Outline: as §1

PRPF8 = PRPF8 (UniProt Q6P2Q9)
Outline: as §1

PSMD7 = target: T3, PSMD7 (UniProt P51665)
T3 sequence (whole entry): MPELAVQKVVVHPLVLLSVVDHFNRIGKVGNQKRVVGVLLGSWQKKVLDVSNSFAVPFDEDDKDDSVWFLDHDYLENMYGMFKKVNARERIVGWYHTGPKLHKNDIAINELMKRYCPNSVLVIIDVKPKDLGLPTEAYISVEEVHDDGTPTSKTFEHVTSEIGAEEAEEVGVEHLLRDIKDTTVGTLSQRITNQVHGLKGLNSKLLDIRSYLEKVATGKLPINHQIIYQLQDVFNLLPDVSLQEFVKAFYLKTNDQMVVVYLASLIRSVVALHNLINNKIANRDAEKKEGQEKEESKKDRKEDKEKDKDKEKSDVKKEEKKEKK
Outline: as §1

UCHL1 = UCHL1 (UniProt P09936)
Outline: as §1

UCHL3 = target: T4, UCHL3 (UniProt P15374)
T4 sequence (whole entry): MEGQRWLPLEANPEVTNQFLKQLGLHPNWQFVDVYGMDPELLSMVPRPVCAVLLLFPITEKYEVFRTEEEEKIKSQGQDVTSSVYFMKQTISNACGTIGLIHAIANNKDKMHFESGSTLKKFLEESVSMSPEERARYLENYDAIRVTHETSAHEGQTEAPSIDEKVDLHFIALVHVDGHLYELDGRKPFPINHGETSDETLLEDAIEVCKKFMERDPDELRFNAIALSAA
Outline: as §1

UCHL5 = target: T5, UCHL5 (UniProt Q9Y5K5)
T5 sequence (whole entry): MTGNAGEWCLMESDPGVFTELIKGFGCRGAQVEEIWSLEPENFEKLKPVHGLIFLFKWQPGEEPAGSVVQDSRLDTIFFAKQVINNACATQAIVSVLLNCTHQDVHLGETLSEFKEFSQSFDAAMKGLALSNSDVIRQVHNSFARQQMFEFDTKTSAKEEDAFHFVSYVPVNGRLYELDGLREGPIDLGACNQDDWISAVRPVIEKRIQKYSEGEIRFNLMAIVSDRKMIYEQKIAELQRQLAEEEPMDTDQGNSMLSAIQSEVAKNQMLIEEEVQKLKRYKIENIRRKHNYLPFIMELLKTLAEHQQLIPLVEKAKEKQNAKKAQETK
Outline: as §1

USP10 = USP10 (UniProt Q14694)
Outline: as §1

USP15 = target: T6, USP15 (UniProt Q9Y4E8)
T6 sequence (whole entry): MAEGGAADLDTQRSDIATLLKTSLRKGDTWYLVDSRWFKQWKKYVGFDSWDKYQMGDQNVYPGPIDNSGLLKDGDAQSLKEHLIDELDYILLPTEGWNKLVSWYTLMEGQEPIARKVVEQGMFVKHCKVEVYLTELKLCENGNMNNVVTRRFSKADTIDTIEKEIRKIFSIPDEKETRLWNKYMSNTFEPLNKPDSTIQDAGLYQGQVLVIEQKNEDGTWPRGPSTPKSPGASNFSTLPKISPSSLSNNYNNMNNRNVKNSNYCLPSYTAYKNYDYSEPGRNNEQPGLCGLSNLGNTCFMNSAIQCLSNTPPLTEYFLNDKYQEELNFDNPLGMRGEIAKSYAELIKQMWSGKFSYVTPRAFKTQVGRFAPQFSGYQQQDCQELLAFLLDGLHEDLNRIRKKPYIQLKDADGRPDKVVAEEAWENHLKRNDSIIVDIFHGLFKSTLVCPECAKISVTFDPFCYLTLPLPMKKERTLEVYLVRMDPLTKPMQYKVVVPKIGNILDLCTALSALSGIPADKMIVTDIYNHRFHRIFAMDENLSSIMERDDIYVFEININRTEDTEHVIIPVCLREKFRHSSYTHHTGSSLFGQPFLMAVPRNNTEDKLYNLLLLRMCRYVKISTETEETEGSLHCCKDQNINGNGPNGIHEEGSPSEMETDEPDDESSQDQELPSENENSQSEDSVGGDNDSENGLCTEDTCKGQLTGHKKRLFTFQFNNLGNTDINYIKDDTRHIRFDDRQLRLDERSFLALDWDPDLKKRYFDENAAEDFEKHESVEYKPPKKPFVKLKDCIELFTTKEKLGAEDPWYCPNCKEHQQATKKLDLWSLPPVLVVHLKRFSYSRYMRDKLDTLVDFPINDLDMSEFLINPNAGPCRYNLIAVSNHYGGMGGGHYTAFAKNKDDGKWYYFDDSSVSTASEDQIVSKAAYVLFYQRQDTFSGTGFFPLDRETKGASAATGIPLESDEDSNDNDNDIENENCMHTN
Outline: as §1

USP16 = USP16 (UniProt Q9Y5T5)
Outline: as §1

Measured: log2 ratio of Biotin-Ahx-Ub-VS probe labelling

USP10, sequence (Q14694 whole entry): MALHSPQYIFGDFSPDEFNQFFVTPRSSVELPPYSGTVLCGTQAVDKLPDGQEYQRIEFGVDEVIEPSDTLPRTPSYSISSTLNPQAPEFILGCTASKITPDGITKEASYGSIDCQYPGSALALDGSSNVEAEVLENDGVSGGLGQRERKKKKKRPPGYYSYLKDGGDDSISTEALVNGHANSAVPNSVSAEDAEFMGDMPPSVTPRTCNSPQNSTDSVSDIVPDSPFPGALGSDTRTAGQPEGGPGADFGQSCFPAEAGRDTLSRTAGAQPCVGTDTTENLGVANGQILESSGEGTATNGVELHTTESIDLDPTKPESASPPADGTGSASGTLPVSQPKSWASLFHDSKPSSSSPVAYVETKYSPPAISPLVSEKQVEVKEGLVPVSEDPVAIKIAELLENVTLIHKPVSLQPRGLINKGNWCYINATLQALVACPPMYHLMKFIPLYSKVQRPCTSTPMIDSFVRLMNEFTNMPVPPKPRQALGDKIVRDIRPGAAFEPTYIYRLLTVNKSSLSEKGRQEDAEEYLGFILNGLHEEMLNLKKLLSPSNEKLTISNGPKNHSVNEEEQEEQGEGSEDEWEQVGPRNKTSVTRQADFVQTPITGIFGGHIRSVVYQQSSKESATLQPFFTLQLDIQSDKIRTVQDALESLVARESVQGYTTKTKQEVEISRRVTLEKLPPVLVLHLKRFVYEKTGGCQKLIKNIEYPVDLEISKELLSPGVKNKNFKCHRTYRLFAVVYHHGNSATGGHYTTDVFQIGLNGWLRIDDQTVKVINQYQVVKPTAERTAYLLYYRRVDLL
UCHL1, sequence (P09936 whole entry, looked up): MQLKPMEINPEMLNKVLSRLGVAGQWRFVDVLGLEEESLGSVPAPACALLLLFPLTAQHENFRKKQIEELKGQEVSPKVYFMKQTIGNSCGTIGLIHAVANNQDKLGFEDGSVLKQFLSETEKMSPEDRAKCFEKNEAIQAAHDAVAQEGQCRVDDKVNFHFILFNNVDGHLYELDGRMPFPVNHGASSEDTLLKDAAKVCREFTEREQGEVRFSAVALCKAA
USP16, sequence (Q9Y5T5 whole entry, looked up): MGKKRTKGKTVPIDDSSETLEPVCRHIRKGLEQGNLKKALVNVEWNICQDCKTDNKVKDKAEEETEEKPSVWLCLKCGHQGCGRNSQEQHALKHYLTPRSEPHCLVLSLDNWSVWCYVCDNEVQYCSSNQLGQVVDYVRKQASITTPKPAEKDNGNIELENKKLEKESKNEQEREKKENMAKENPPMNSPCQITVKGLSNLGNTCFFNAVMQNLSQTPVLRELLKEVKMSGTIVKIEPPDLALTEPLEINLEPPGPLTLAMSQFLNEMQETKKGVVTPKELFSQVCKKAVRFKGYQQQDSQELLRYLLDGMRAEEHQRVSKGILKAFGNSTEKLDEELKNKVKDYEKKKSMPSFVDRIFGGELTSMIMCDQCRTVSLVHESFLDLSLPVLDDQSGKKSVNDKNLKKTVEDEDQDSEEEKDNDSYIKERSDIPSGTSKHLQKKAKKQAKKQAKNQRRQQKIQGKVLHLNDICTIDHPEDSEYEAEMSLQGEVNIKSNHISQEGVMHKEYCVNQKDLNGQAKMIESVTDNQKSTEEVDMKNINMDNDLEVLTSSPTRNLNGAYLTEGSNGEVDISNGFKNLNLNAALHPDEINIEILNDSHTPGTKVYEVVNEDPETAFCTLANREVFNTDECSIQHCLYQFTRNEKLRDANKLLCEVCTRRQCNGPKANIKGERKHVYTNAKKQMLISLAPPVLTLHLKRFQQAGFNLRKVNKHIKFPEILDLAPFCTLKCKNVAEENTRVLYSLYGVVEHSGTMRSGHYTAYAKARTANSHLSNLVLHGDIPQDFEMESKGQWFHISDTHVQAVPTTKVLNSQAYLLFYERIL

CS(=O)(=O)N1CCCN(C(=O)CCl)CC1
active: UCHL1 -1.95
inactive: OTUD6B -0.512 | OTUD7B -0.631 | PRPF8 -0.104 | PSMD7 -0.148 | UCHL3 0.112 | UCHL5 -0.235 | USP10 -0.0225 | USP15 -0.193 | USP16 0.245
